Compound activity deposited in PubChem by several laboratories.
Compounds with a hit are over-represented: about 4.3% of the library has one in this group of screens.
ADAM17 inh: ADAM17 inhibitors, primary screen, biochemical, QFRET. inhibition, % at 6.95 µM. Disintegrin and metalloproteinase domain-containing protein 17 (Homo sapiens), P78536. AID 720648, 2013. 370,000 tested, 0.83% active. recombinant ADAM17, EDANS/DABCYL FRET peptide cleavage;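 active = inhibition above the mean of compounds lying between control limits plus 3 SD, set per campaign, cut at about 8.5% in these data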;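 note: 0% = DMSO-only wells as the low control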
FAS TE block: FAS thioesterase domain inhibitors, primary screen, biochemical, fluorescence intensity, uHTS. Fatty acid synthase (Homo sapiens), P49327. recombinant FAS-TE, OMFH fluorogenic substrate, fluorescence endpoint. inhibition, % at 15 µM. 360,000 tested, 0.67% active;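 active = compounds whose normalised, plate-corrected inhibition of enzyme fluorescence in the single-dose primary screen is 50% or more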;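 note: 0% = DMSO with enzyme and 100% = substrate without enzyme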
NR3A LBD binder: binders of NR3A ligand-binding domain, primary screen, biophysical, differential scanning fluorimetry, uHTS. Glutamate receptor ionotropic, NMDA 3A (GRIN3A) ligand-binding domain. NR3A LBD differential scanning fluorimetry, Tm shift; 0% = protein alone, 100% = glycine-bound protein. Tm shift relative to glycine control, % at 25 µM. 340,000 tested, 2.5% active. AID 1259313, 2017;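 active = melting temperature shift of at least 10% of the positive control shift, at one fixed dose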
ADAM10 inh: human ADAM10 inhibitors, primary screen, biochemical, QFRET, HTS. recombinant ADAM10, EDANS/DABCYL FRET peptide cleavage, 3 h. inhibition, % at 7 µM. 370,000 tested, 0.62% active;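 active = inhibition above a per-campaign cutoff equal to the mean of compounds falling between control-based bounds plus 3 SD, cut at about 20% in these data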;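 note: 0% = DMSO wells while the 100% control is not disclosed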
HGIII-sPLA2 inh: human group III sPLA2 inhibitors, primary screen, biochemical, QFRET, BODIPY PC-A2 liposome substrate | Group 3 secretory phospholipase A2 (Homo sapiens), Q9NZ20 | QFRET BODIPY PC-A2 liposome hydrolysis, fluorescence | inhibition, % at 12.2 µM | 370,000 tested, 0.56% active;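 active = inhibition above mean plus 3 SD of compounds lying within the high and low control bounds, cut at about 19% in these data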;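 note: 0% = median of test compound wells and 100% = no enzyme DMSO wells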
ADAM10 confirm: human ADAM10 inhibitors, confirmation, biochemical, QFRET, triplicate. inhibition, % at 6.95 µM. shares compounds with ADAM10 inh. 2,100 tested, 1% active. AID 743208, 2013. ADAM10 QFRET peptide cleavage, EDANS fluorescence;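 active = inhibition above about 20% chosen separately for each screening run, limit read from the data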;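 note: 0% = DMSO wells and 100% = marimastat wells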
ADAM17 ctr: ADAM17 inhibitors, counter-screen for ADAM10 exosite inhibitor project, biochemical, QFRET, high throughput. shares compounds with ADAM10 inh. ADAM17 QFRET peptide cleavage, EDANS fluorescence. inhibition, % at 6.95 µM. 2,100 tested, 0.5% active. AID 743214, 2013;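 active = mean triplicate inhibition above the solvent-only control wells' mean plus 3 SD, cut at about 12% in these data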;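 note: 0% = DMSO wells and 100% = marimastat wells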
* = called active by the depositor; / = no result given.

SMILES	ADAM17 inh	FAS TE block	NR3A LBD binder	ADAM10 inh	HGIII-sPLA2 inh	ADAM10 confirm	ADAM17 ctr
Cc1cccc(NC(=O)CCCN=C2NS(=O)(=O)c3ccccc32)c1C	-5	-8	0	56*	-4	0	-1
O=C(CCNc1cc(Cl)cc(Cl)c1)c1cccs1	7	43	-1	22*	-20	6	2
CCCC1CCC2(CC1)CCC2OC(=O)Nc1ccc(C)cc1 (configuration not stated)	0	/	/	1	-10	/	/
CCCCc1c(-c2ccccc2OC)ncn1C(C)c1ccc(Cl)cc1 (configuration not stated)	-3	/	/	-2	-14	/	/
O=C1c2[nH]nc(-c3ccccc3O)c2C(c2cccc(Cl)c2)N1Cc1ccco1 (configuration not stated)	7	-79	-1	29*	-4	4	1
S=c1[nH]nc(COc2ccccc2)n1/N=C/C(Cl)=C/c1ccccc1	5	14	-3	20*	-11	3	1
O=C(NCc1ccc(C(=O)NC2CCCC2)cc1)c1cccc(Br)c1	-3	/	/	1	2	/	/
Cc1noc(NS(=O)(=O)c2ccc(NC(=O)/C=C/c3ccc(Br)cc3)cc2)c1C	-2	-1	7	22*	-49	0	0
COC(=O)[C@]12C[C@H](CC(=O)NCC34CC5CC(CC(C5)C3)C4)C(=O)N(CCc3ccc(OC)c(OC)c3)C1=C[C@H](C(C)(C)C)O[C@@H]2C	6	/	/	16	-17	/	/
COC(=O)C1CN(CC(C)C)CCS(=O)(=O)N1Cc1ccc(Cl)cc1 (configuration not stated)	1	/	/	12	6	/	/
COCCCn1c(SCc2ccccc2)nc2cc(OC)c(OC)cc2c1=N	-3	24	-8	0	-36	/	/
O=C(CCC(=O)N1CCN(S(=O)(=O)c2ccc(Cl)cc2)CC1)Nc1ccc2ccccc2c1	6	26	-4	22*	-41	5	2
Cc1ccc(NC(=S)N2CCN(c3ccccn3)CC2)cc1C	3	0	-2	21*	18	1	1
Oc1ccc(F)cc1-c1cc(-c2ccc3c(c2)OCCO3)n[nH]1	7	24	4	23*	-24	7	3
CN1C(=O)c2cc(NC(=O)Nc3ccccc3)ccc2OC[C@H]2O[C@@H](CC(=O)NC3Cc4ccccc4C3)CC[C@@H]21	-3	/	/	8	-26	/	/
Cc1cc(C)c(C)c(S(=O)(=O)Nc2ccc3cn[nH]c3c2)c1C	-6	1	3	99*	-56	1	1
COCc1nnc(NC(=O)c2cc(C(=O)OC)cc([N+](=O)[O-])c2)s1	-3	3	-3	-10	15	/	/
CC(=NNC(=S)Nc1ccccc1)c1ccccn1	13*	-2	/	26*	21*	48*	43*
Cc1c[nH]c2cccc(-c3ccc(Cl)cc3Cl)c12	2	/	/	4	-39	/	/
CC[C@@H]1C(c2cccc(C)c2)=NN(c2ccccc2)[C@H]1C(=O)N1CCOC1=O	-17	16	-1	-68	-3	/	/
Cc1cccc(Cn2cc(COC(=O)NCC(C)C)nn2)c1	2	/	/	2	7	/	/
CCO[C@H]1OC(C(=O)NCc2ccccc2)=C[C@@H](c2ccc(C(F)(F)F)cc2)[C@@H]1CCCO	2	26	-15	22*	-10	-1	0
